Experimental data taken from PubChem BioAssay AID2253 (Southern Research Specialized Biocontainment Screening …, 2010).
Among all 2,200 compounds or so, about 1,300 (59%) were called active. The rule behind the calls is not given here. The set was probably picked from earlier hits. Only a sample is shown. Entries that show only a call come without a potency. Potency and affinity values are given separately.

Test: human monocytic cell viability reduction – S. typhimurium screen hits, cytotoxicity control for Salmonella PhoP regulon inhibitors, dose response (AID 2253)
Conditions: THP-1 viability, CellTiter-Glo luminescence, 72 h; series mostly up to 50 µM
In the case of O=C(NCC(=O)N(c1cccnc1)C(C(=O)NCc1ccco1)c1ccccc1)c1ccco1 (configuration not stated), the outcome is reported as “inactive”.
In the case of COC(=O)c1ccccc1NC(=O)CS(=O)(=O)Cc1nc(-c2ccc(C)cc2)oc1C, the outcome is reported as “inactive”.
With COc1ccc(-c2nnn(CC(=O)N(Cc3ccco3)C(C(=O)NCC3CCCO3)c3ccco3)n2)cc1 (configuration not stated) the outcome was “inactive”.
With CSCC[C@H](NC(=O)Nc1ccc(C)cc1)C(=O)O the outcome was “inactive”.
For C=C(C)C1Cc2cc3ccc(=O)oc3cc2O1 (configuration not stated), the outcome was “inactive”.
In the case of CCOC(=O)N1CCC(NC(=O)CCC(=O)c2ccccc2)CC1, the outcome is reported as “inactive”.
For Cc1cccnc1NC(=O)CCCN1C(=O)c2ccccc2C1=O, the outcome was “inactive”.
In the case of COc1ccc(-c2nnc(SCCC(=O)O)n2-c2ccccc2)cc1, the outcome is reported as “inactive”.
With Cc1cccc(C)c1NC(=O)CSc1nnc(NC(=O)CN2CCOCC2)s1 the outcome was “inactive”.
For CCCOc1ccc(C(=O)NC(=S)N2CCN(c3cc4c(cc3F)c(=O)c(C(=O)O)cn4CC)CC2)cc1, the outcome was “inactive”.
With Nc1nnc(Sc2ccc(Cl)cc2[N+](=O)[O-])s1 the outcome was “inactive”.
In the case of c1ccc2oc(SCc3cn4ccccc4n3)nc2c1, the outcome is reported as “inactive”.
With NC(=O)c1cnn(Cc2ccc(Cl)cc2)c1N the outcome was “inactive”.
In the case of CC(=O)Cn1cnc2sc(-c3ccccc3)cc2c1=O, the outcome is reported as “inactive”.
In the case of Nc1ccc(S(=O)(=O)Nc2ccc(Cl)nn2)cc1, the outcome is reported as “inactive”.
For Cc1nc2cc(NC(=O)N3CCN(c4ccccn4)CC3)ccc2o1, the outcome was “inactive”.
With Cc1ccc(C(=O)C2COC(=O)C2)cc1 (configuration not stated) the outcome was “inactive”.
In the case of COc1cccc(NC(=O)CNC(=O)c2cccs2)c1, the outcome is reported as “inactive”.
With Cc1cc2nn(-c3ccccc3)nc2cc1NC(=O)c1cccs1 the outcome was “inactive”.
In the case of O=S(=O)(c1ccc(S(=O)(=O)N2CCN(C/C=C/c3ccccc3)CC2)cc1)N1CCCC1, the outcome is reported as “inactive”.
With COCCNC(=O)CSCc1c(F)cccc1Cl the outcome was “inactive”.
For Cc1nc2c(Cl)cccc2c2c1CC(CBr)O2 (configuration not stated), the outcome was “inactive”.
For CN(C)CCNc1nc(-c2ccccc2)nnc1C(F)(F)F, the outcome was “inactive”.
With Cc1cccc(C=Nc2ccc3c(c2)oc2ccccc23)c1O the outcome was “inactive”.
In the case of CCNC(=S)NNC(=O)c1ccc(OC(F)F)cc1, the outcome is reported as “inactive”.
With Nc1nc(C2CCCCC2)cs1 the outcome was “inactive”.
With COc1ccc(C2=Nc3cccc4cccc(c34)N2)cc1 the outcome was “inactive”.
For O=S(=O)(NC1=NCCCCC1)c1cccs1, the outcome was “inactive”.
With C=CCOc1ccc(CNc2nn[nH]n2)cc1 the outcome was “inactive”.
For OCCN(Cc1ccccc1)Cc1ccc(Cl)cc1, the outcome was “inactive”.
With CN(C)S(=O)(=O)Nc1ccc(C(=O)O)cc1 the outcome was “inactive”.
For CC1CC(C)CN(CCCNC(=O)C2CCC(=O)N2C2CCCC2)C1 (configuration not stated), the outcome was “inactive”.
For CCOCC(=O)Nc1ccc(F)c(F)c1, the outcome was “inactive”.
In the case of O=C(Cn1ncc2c(=O)oc3ccccc3c21)N1CCN(c2ccccn2)CC1, the outcome is reported as “inactive”.
For Cc1ccccc1C(=O)N(C)Cc1ccccc1, the outcome was “inactive”.
For CCOC(=O)c1ccc(N2CCN(c3ccc(F)cc3)CC2)c(NC(=O)Nc2cccc(OC)c2)c1, the outcome was “inactive”.
In the case of Cc1ccc2occ(/C=N/O)c(=O)c2c1, the outcome is reported as “inactive”.
With O=C(O)C1CCCN1S(=O)(=O)c1ccc2[nH]c(=O)c(=O)[nH]c2c1 (configuration not stated) the outcome was “inactive”.
In the case of O=C(CSc1nnc2n(C3CCCCC3)c(=O)c3ccccc3n12)OC1CCCCC1, the outcome is reported as “inactive”.
In the case of Cc1ccc(C(=O)NCC(=O)NCC(=O)OCC(=O)c2ccc([N+](=O)[O-])cc2)cc1, the outcome is reported as “inactive”.
With Cc1ccc(S(=O)(=O)NC2=NCN(CCOC(=O)c3ccc([N+](=O)[O-])cc3)CN2)cc1 the outcome was “inactive”.
In the case of Nc1ncncc1-c1ccc(Cl)cc1, the outcome is reported as “inactive”.
For N#Cc1c(N)nc(SCC(=O)NC2CCCCC2)c(C#N)c1-c1ccc(Cl)cc1, the outcome was “inactive”.
In the case of CCn1cc(C(=O)O)c(=O)c2cc(F)c(N3CCN(C(=S)NC(=O)c4cccc(C)c4)CC3)cc21, the outcome is reported as “inactive”.
For CN1/C(=C/C=N/NC(=O)c2ccc([N+](=O)[O-])cc2)C(C)(C)c2ccccc21, the outcome was “inactive”.
With Clc1ccc(OCCn2ccnc2)c(Br)c1 the outcome was “inactive”.
With O=C(COc1ccc(Br)cc1Cl)NC(=O)NCc1ccccc1 the outcome was “inactive”.
For COc1cc(C)ccc1OCCCOc1ccccc1Br, the outcome was “inactive”.
With Cc1cc(C)c(NC(=S)NC(=O)c2ccc(-c3ccccc3)cc2)c(C)c1 the outcome was “inactive”.
In the case of CC(C)Oc1cccc(C(=O)NC(=S)Nc2ccccc2)c1, the outcome is reported as “inactive”.
With Cn1cc(-c2nnnn2-c2cccc(C(F)(F)F)c2)c(C(F)(F)F)n1 the outcome was “inactive”.
For Nc1cc(=O)[nH]c(=S)n1-c1cccc(C(F)(F)F)c1, the outcome was “inactive”.
In the case of Cc1ccc(/C=C/c2nnc(-c3ccc(C)cc3)o2)cc1, the outcome is reported as “inactive”.
For COc1ccc(OC)c(NC(=O)c2ccccc2NS(=O)(=O)c2cccc3cccnc23)c1, the outcome was “inactive”.
With O=C(CSc1ncn[nH]1)Nc1cccc2ccccc12 the outcome was “inactive”.
In the case of COc1ccc(CCN2CC3=C(C2=O)C(c2ccccc2)NC(=O)N3C)cc1OC (configuration not stated), the outcome is reported as “inactive”.
For O=C(Cc1ccc(Cl)cc1)NNS(=O)(=O)c1ccc([N+](=O)[O-])cc1, the outcome was “inactive”.
In the case of Cc1ccc(C(=O)COC(=O)CNS(=O)(=O)c2ccccc2)cc1[N+](=O)[O-], the outcome is reported as “inactive”.
In the case of O=C(N[C@H](CO)[C@H](O)c1ccc([N+](=O)[O-])cc1)C(Cl)Cl, the outcome is reported as “inactive”.
In the case of COc1ccc2nc(-c3ccccc3)cc(OC)c2c1, the outcome is reported as “inactive”.
For Cc1nc2ccccc2c(=O)n1/N=C/c1ccc(N(C)C)cc1, the outcome was “inactive”.
For Cc1ccc(-c2n[nH]c(=S)n2/N=C/c2cc3c(cc2[N+](=O)[O-])OCO3)cc1, the outcome was “inactive”.
For CN(C)c1ccc(/C=N/c2cc(-c3ccccc3)nn2-c2ccccc2)cc1, the outcome was “inactive”.
In the case of CO[C@@]1(NC(=O)C2SC(=C(C(N)=O)C(=O)O)S2)C(=O)N2C(C(=O)O)=C(CSc3nnnn3C)CS[C@@H]21 (some centres not stated), the outcome is reported as “inactive”.
For CCCn1nnc(NC(=O)c2ccc(Br)o2)n1, the outcome was “inactive”.
In the case of FC(F)(F)c1cc(C(F)(F)F)c2ccc(Oc3ccccc3)nc2n1, the outcome is reported as “inactive”.
In the case of Cc1ccc(NS(=O)(=O)c2ccccc2)c2c1CC(C)(C)O2, the outcome is reported as “inactive”.
For O=C1N=c2ccccc2=C1c1[nH]c(=S)[nH]c1O, the outcome was “inactive”.
In the case of Cc1ccc(Nc2nc(N)nc(CC#N)n2)cc1, the outcome is reported as “inactive”.
In the case of C=CCn1c(SCC(=O)Nc2nnc(CC)s2)nnc1-c1cccnc1, the outcome is reported as “inactive”.
With O=C(c1cn(-c2ccccc2)nc1-c1cccnc1)N1CCCCC1 the outcome was “inactive”.
In the case of c1ccc(CSc2snnc2-c2ccccc2)cc1, the outcome is reported as “inactive”.
With O=C(COC(=O)c1cn(-c2ccccc2)nc1-c1ccccc1)c1cccc([N+](=O)[O-])c1 the outcome was “inactive”.
For [O-]/[N+](=C\c1ccncc1)c1ccccc1, the outcome was “inactive”.
With BrC(=C\c1ccccc1)/C=N/N1CCN(c2ccccn2)CC1 the outcome was “inactive”.
In the case of COC(=O)c1sc2ccccc2c1-n1cccc1C(=O)C(=O)Nc1ccc(Cl)cc1, the outcome is reported as “inactive”.
In the case of CC(=O)c1cccc(NC(=O)NCc2ccco2)c1, the outcome is reported as “inactive”.
With O=C1CCCc2c1cc(C(=O)NCc1ccco1)c(=O)n2-c1ccc(Cl)cc1 the outcome was “inactive”.
In the case of CCCCN(C)C(=O)c1cn(C)c2ccc(S(=O)(=O)N(C)C)cc2c1=O, the outcome is reported as “inactive”.
With CO[C@H]1/C=C/O[C@@]2(C)Oc3c(C)c(O)c4c(O)c(c(C=NN5CCN(C)CC5)c(O)c4c3C2=O)NC(=O)/C(C)=C\C=C\[C@H](C)[C@H](O)[C@@H](C)[C@@H](O)[C@@H](C)[C@H](OC(C)=O)[C@@H]1C the outcome was “inactive”.
In the case of O=Cc1cccn1Cc1ccccc1[N+](=O)[O-], the outcome is reported as “inactive”.
In the case of COC(=O)C1C(=O)C=C(N2CCOCC2)CC1(C)C (configuration not stated), the outcome is reported as “inactive”.
In the case of O=c1c2oc3ccccc3c2ncn1Cc1ccc(Cl)cc1, the outcome is reported as “inactive”.
With CSc1nnc(NC(=O)CCc2ccccc2)s1 the outcome was “inactive”.
For CN1CCCC(OC(=O)CCCC(=O)OC2CCCN(C)C2)C1 (configuration not stated), the outcome was “inactive”.
With O=C(Oc1ccc[nH]c1=O)c1cc([N+](=O)[O-])cc([N+](=O)[O-])c1 the outcome was “inactive”.
With Cc1ccc2nc(C(F)OC(F)(F)F)[nH]c2c1 (configuration not stated) the outcome was “inactive”.
For CC(C)Cc1nc2ccc(N)cc2[nH]1, the outcome was “inactive”.
With O=C(O)CCC(=O)NCC1OCCc2ccccc21 (configuration not stated) the outcome was “inactive”.
For CCn1cc(C(=O)O)c(=O)c2cc(OC)ccc21, the outcome was “inactive”.
With O=C(CSc1nc2[nH]ncc2c(=O)[nH]1)N1CCCCC1 the outcome was “inactive”.
For C#CCOc1ccc(Cl)cc1/C=N/O, the outcome was “inactive”.
With CC1CCCCN1Cc1cnc(Cl)s1 (configuration not stated) the outcome was “inactive”.
With CCN(CC)S(=O)(=O)c1cccc(C(=O)NC(Cc2c[nH]c3ccccc23)c2nnc3n2CCC3)c1 (configuration not stated) the outcome was “inactive”.
In the case of O=C(N/N=C/c1ccco1)c1cccc(S(=O)(=O)Nc2ccccc2Cl)c1, the outcome is reported as “inactive”.
For CC(=O)Oc1ccc(C(=O)[C@H]2[C@H]3C(=O)N(c4ccc5ccccc5c4)C(=O)[C@H]3[C@@H]3C=CC=NN32)cc1, the outcome was “inactive”.
In the case of O=C(CSc1nnc2c(Cl)cc(Cl)cn12)NC1CCS(=O)(=O)C1 (configuration not stated), the outcome is reported as “inactive”.
For O=C(CSc1nnc(-c2ccccc2)n1-c1ccc(Cl)cc1)NC1CCS(=O)(=O)C1 (configuration not stated), the outcome was “inactive”.
In the case of COc1cccc(-c2nnc(SCC(=O)Nc3ccc(OC)c(OC)c3)n2N)c1, the outcome is reported as “inactive”.
For COc1ccc(-c2ccc3c(N)c(C(=O)c4cccc(OC)c4)sc3n2)cc1, the outcome was “inactive”.
With COc1ccc(NC(=O)CCNS(=O)(=O)c2ccc3c(c2)CCC(=O)N3)cc1 the outcome was “inactive”.
For O=c1[nH]c2ccccc2n2c(=S)[nH]nc12, the outcome was “inactive”.
In the case of CCn1ncc(/C=C/C(=O)NCc2cn(C)nc2C)c1C, the outcome is reported as “inactive”.
In the case of COc1ccc(OC)c(S(=O)(=O)N(C)CC(=O)N2CCc3ccccc3C2)c1, the outcome is reported as “inactive”.
For COc1ccc(C(=O)N2CCN(C(=O)c3ccco3)CC2)cc1OC, the outcome was “inactive”.
For Nc1nc(CSc2nc3ccccc3[nH]2)nc(N2CCOCC2)n1, the outcome was “inactive”.
For O=C(NC1CCCC1)c1ccc(Cl)s1, the outcome was “inactive”.
With Cc1cc(-c2csc(NC(=O)c3ccccc3C(F)(F)F)n2)c(C)n1Cc1ccccc1 the outcome was “inactive”.
In the case of O=C(OCc1nnc(-c2ccccc2)o1)c1ccc(S(=O)(=O)NCc2ccco2)cc1, the outcome is reported as “inactive”.
With COC(=O)c1cccc(NC(=O)CCCOc2ccccc2)c1 the outcome was “inactive”.
For COC(=O)c1ccccc1NC(=O)NCc1ccc2c(c1)OCO2, the outcome was “inactive”.
With O=C(Cn1nc(Cc2cccnc2)c2ccccc2c1=O)NCc1ccc2c(c1)OCO2 the outcome was “inactive”.
